40 compounds from PubChem BioAssay (NCATS) can be followed below.

Calls of active or inactive are those of the source. Entries that show only a call come without a potency. The call rests on the fitted dose curve; in most records, active means well fitted inhibition curve with a large enough effect; inconclusive means small, poorly fitted or top-dose-only effect; inactive means flat fitted curve, though single readings scatter. Where a SMILES comes first, the peptide text is derived from it. Bridges are numbered along the chain shown (N, C = ends). [ ]: non-standard residue; d: D form. The star is where a group is joined. X1 = CCC(C)C(N)C1=NC(C(=O)*)CS1; dOrn = NCCC[C@@H](N)C(=O)O

The experiment deals with Nanoluciferase (engineered Oplophorus gracilirostris luciferase). Nature of the experiment: Primary Nanoluciferase (NLuc) qHTS assay for identification of artifact compounds. (AID 1845222).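 Further: NLuc secreted into diluted conditioned medium of S16 cells.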 The note with it: NLuc-conditioned medium, Nano-Glo luminescence, 5 min; series mostly up to 54.1 µM. In a few lines:
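NLuc from S16 cell medium (1:55) plus test compounds, 15 min, room temperature. Luminescence after Nano-Glo (1:100) addition, 5 min.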
`COc1cc(COC2OC(CO)C(O)C(O)C2O)cc(OC)c1O` (stereo not given): the Potency entry is “inactive”. Same read-out and setting: in the case of `CC(C)(O)C1CCC2(C)C3C(O)C4C(C13)C42CO` (stereo not given) it was “inactive”; in that of `CC(/C=C/C1(O)C(C)(C)CC(O)CC1(C)O)OC1OC(CO)C(O)C(O)C1O` (stereo not given), “inactive”; in that of `C=C1CC23CCC4[C@@](C)(CCC[C@@]4(C)C(=O)O)C2CCC1C3` (stereo not given in full), “inactive”. Regarding `OCCc1ccc(O[C@@H]2O[C@H](CO)[C@@H](O)[C@H](O)[C@H]2O)c(O)c1`, the Potency entry is “inactive”. On to `C[C@H]1[C@H](C)CC[C@]2(C(=O)O[C@@H]3O[C@H](CO)[C@@H](O)[C@H](O)[C@H]3O)CC[C@]3(C(=O)O)C(=CCC4[C@@]5(C)CC[C@H](O[C@@H]6O[C@H](CO)[C@@H](O)[C@H](O)[C@H]6O)C(C)(C)C5CC[C@]43C)[C@H]12` (stereo not given in full), for which the activity, negative = inhibition was -1.27% [at 11.6 µM] (inactive). For `OC[C@H]1O[C@@H](n2cnc3c2NC=NC[C@H]3O)C[C@@H]1O`, the Potency entry is “inactive”. On the same count and under the same terms, in the case of `OCC1=CC[C@@H]2C=CO[C@@H](O[C@@H]3O[C@H](CO)[C@@H](O)[C@H](O)[C@H]3O)[C@H]12` it was “inactive”.

In the case of `C/C=C(\C)C(=O)OC[C@H]1O[C@H](O[C@H]2O[C@H](CO)[C@@H](OC(=O)/C(C)=C/C)[C@H](O)[C@H]2O[C@@H]2O[C@H](CO)[C@@H](O)[C@H](O)[C@H]2O)[C@H](O[C@@H]2O[C@H](CO)[C@@H](O)[C@H](O)[C@H]2O)[C@@H](O)[C@@H]1O`, the activity, negative = inhibition was 0% [at 11.6 µM] (inactive). In the case of `CCOC(=O)c1c(C)nn(-c2cccc([N+](=O)[O-])c2)c1C`, the Potency entry is “inactive”.

Take `COc1cc(N2CCC(N(C)C)CC2)ccc1Nc1ncc(Cl)c(Nc2ccccc2P(C)(C)=O)n1`: the Potency result was “inactive”.

Consider `CCC(C)C(N)C1=NC(C(=O)N[C@@H](CC(C)C)C(=O)N[C@H](CCC(=O)O)C(=O)N[C@H](C(=O)N[C@H]2CCCCNC(=O)[C@H](CC(N)=O)NC(=O)[C@@H](CC(=O)O)NC(=O)[C@H](Cc3cnc[nH]3)NC(=O)[C@@H](Cc3ccccc3)NC(=O)[C@H]([C@@H](C)CC)NC(=O)[C@@H](CCCN)NC2=O)[C@@H](C)CC)CS1` (stereo not given in full) (X1-L[dE]IK[dOrn]I[dF]H[dD]N; lactam 4-C), for which the Potency result is “inactive”. Same read-out and setting: in the case of `COc1ccc(C2=CC(=O)OC2Cc2ccc(O)cc2)c(O)c1` (stereo not given) it was “inactive”.

For `O=C(NCc1ccc(OC(F)(F)F)cc1)C1c2ccccc2C(=O)N1C1CCOCC1` (stereo not given), the Potency entry is “inactive”.

Take `O=C(O[C@H]1[C@@H]2C=CO[C@@H](O[C@@H]3O[C@H](CO)[C@@H](O)[C@H](O)[C@H]3O)[C@@H]2[C@@]2(CO)O[C@@H]12)c1ccc(O)cc1`: the Potency entry is “inactive”. On the same count and under the same terms, in the case of `Cc1cc(O)c(C(C)C)cc1O[C@@H]1O[C@H](CO)[C@@H](O)[C@H](O)[C@H]1O` it was “inactive”; in that of `COC(=O)C1C(c2ccc(O)cc2)C(C(=O)OC)C1c1ccc(O)cc1` (stereo not given), “inactive”; in that of `CCOC(=O)N1CCC(NCCNC(=O)c2ccccc2C)CC1`, “inactive”.

In the case of `CC(=O)Oc1cc2c(s1)CCN([C@H](C(=O)C1CC1)c1ccccc1F)C2`, the Potency entry is “inactive”.

Take `CC1CCC23COC(=O)C2=CC(O)CC3C1(C)CCC1=CC(=O)OC1O` (stereo not given): the Potency result is “inactive”.

Turning to `CNC(=O)COC(=O)NCCC1CCN(c2cccc(C)n2)CC1`, the Potency entry was “inactive”. In the case of `C=CC(C)(O)CO[C@@H]1O[C@H](CO)[C@@H](O)[C@H](O)[C@H]1O` (stereo not given in full), the Potency result is “inactive”.

`C[C@]12CC[C@@H]3c4ccc(O[C@@H]5O[C@H](C(=O)O)[C@@H](O)[C@H](O)[C@H]5O)cc4CC[C@H]3[C@@H]1CCC2=O`: the Potency result was “inactive”. The same measure, in the same setting: in the case of `CC(=O)c1c(C)cc(O)cc1O[C@@H]1O[C@H](CO)[C@@H](O)[C@H](O)[C@H]1O` it was “inactive”; in that of `O=C1[C@H](O[C@@H]2O[C@H](CO)[C@@H](O)[C@H](O)[C@H]2O)Oc2ccccc2N1O`, “inactive”; in that of `CC(=O)N(O)CCCCCN1C(=O)CCC1=O`, “inactive”. The same measure, in the same setting: in the case of `CC(C)(O)C1=CCC23COC(C2)C(O)(C(=O)O)CCC13` (stereo not given) it was “inactive”; in that of `Nc1ccn([C@@H]2C(F)=C(CO)[C@@H](O)[C@H]2O)c(=O)n1`, “inactive”. The same measure, in the same setting: in the case of `O=C(c1ccccn1)c1cnn2c(-c3ccncc3)ccnc12` it was “inactive”. On to `COC(=O)C1=CO[C@@H](O[C@@H]2O[C@H](CO)[C@@H](O)[C@H](O)[C@H]2O)[C@@H]2[C@@H](C(=O)OC)[C@@H](O)C(O)[C@H]12` (stereo not given in full), for which the Potency entry is “inactive”.

`C[C@@H]1CC[C@]2(C)C3(C)CC[C@@]2(OC3=O)[C@@]12C[C@H](c1ccoc1)OC2=O`: the Potency result was “inactive”. Still for that read-out and setting: in the case of `CC1(C)C(O)CCC2(C)C1C(O)C=C1COC(=O)C12O` (stereo not given) it was “inactive”. On the same count and under the same terms, in the case of `CC1CCC(=O)CC(O)C(O)CC(=O)O1` (stereo not given) it was “inactive”; in that of `C=C1CC23CC1(O)CCC2C1=CC2OC(=O)C(C)(C2O)C1C3C(=O)O` (stereo not given), “inactive”; in that of `CC1C/C=C/C=C\CCCCC(O)C/C=C/C(=O)O1` (stereo not given), “inactive”.

As for `CC(=O)OC[C@]1(O)[C@H]2[C@H](OC(=O)CC(C)C)OC=C(CO[C@@H]3O[C@H](CO)[C@@H](O)[C@H](O)[C@H]3O)[C@H]2C[C@@H]1O`, the Potency entry was “inactive”. `CC1C(=O)CC2C3C(O)CC(C(=O)O)C12CC3(C)C` (stereo not given): the Potency result was “inactive”. `CC(NC(=O)CC(=O)O)c1nc2ccccc2c(=O)[nH]1` (stereo not given): the Potency entry is “inactive”.

On to `O=C(Nc1cccnn1)N1CCC(=Cc2cccc(Oc3ccc(C(F)(F)F)cn3)c2)CC1`, for which the Potency entry was “inactive”.

Regarding `Cn1c(=O)cc(N2CCCC(N)C2)n(Cc2ccccc2C#N)c1=O` (stereo not given), the Potency result is “inactive”.
